RGS4 inh: human RGS4 inhibition. 390,000 tested, 0.039% active. Transcreener GDP fluorescence polarization, RGS4-accelerated GTP hydrolysis. Potency, µM (highest dose often 114 µM), hits mostly inhibitors; active = well fitted inhibition curve with a large enough effect; inconclusive = small, poorly fitted or top-dose-only effect; inactive = no such curve, though single readings can be large or run the other way; also: nearly all actives have a fitted effect of over 75% in size
Target sequence (P49798 whole entry, looked up): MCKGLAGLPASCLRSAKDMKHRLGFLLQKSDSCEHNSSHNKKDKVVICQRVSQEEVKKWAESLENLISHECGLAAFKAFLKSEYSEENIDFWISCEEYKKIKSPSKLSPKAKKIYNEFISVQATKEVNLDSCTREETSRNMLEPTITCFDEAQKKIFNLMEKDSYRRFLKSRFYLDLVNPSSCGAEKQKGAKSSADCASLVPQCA
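MLSMR compounds (23 nl, pin-transferred) preincubated 10 min at room temperature with a 500nM (2x) first reagent, then RGS4 at 900nM (2x) plus Transcreener GDP mix added; fluorescence polarization (620/688 nm) read before and after 90 min at 30 °C.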
D3 antag: D3 dopamine receptor (human) antagonism | max response, negative = inhibition, % | D3R cells, DiscoveRx beta-arrestin luminescence, antagonist mode; stronger effect = lower value | P35462 | AID 652054 | 360,000 tested, 2.5% active; in the data active = max response below about -50%; inconclusive = no clear call, values can overlap the other calls
Target sequence (P35462 whole entry, looked up): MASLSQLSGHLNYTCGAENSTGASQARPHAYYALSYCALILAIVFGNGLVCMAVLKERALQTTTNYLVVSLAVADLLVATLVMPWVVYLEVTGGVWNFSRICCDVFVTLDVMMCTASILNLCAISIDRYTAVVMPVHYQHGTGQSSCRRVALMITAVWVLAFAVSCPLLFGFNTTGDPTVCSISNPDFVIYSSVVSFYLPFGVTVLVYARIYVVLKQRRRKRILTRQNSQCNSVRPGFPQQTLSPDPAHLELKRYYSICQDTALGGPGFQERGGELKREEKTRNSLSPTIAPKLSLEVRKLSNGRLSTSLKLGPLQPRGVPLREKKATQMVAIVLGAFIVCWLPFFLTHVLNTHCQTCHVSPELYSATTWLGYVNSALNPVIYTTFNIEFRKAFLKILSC
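Cells expressing the human receptor were seeded at 1500 cells/well, incubated overnight at 37 degrees C in 5% CO2, then exposed to library compounds with dopamine controls for 90 minutes at 37 degrees C before luminescent detection.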
uPA generation: cell surface uPA generation inhibition; Potency, µM (titrated, usually from 38.3 µM), most hits filed as inhibitors; cell surface uPA generation assay, qHTS; 330,000 tested, 0.31% active; active = well fitted inhibition curve with a large enough effect; inconclusive = small, poorly fitted or top-dose-only effect; inactive = no such curve, though single readings can be large or run the other way; tested in mouse RAW 264.7 cells; also: nearly all actives have a fitted effect of over 55% in size
DRD3 agonist: agonists of human D3 dopamine receptor; D3R DiscoveRx beta-arrestin cells, luminescence, 90 min; AID 652048; max activation, %; 410,000 tested, 0.58% active; in the data active = max activation above about 30%
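Cells at 1500/well, incubated overnight, then treated with pinned compounds (dopamine as control) for 90 min at 37 degrees C. DiscoveRx reagent added for 30 - 60 minutes at room temperature; luminescence read.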
Hits are given with their value; – = inactive; ? = inconclusive; · = no result given; ! = a repeat was not active; [ ] = dose if it differs, or a comment. Rows were chosen to be rich in hits. Some 3.1% of all compounds tested hit in one or more screens of this group.

SMILES | RGS4 inh | D3 antag | uPA generation | DRD3 agonist
CON=C1C[C@]2(C[C@@H]3C[C@@H](C/C=C(\C)C[C@@H](C)/C=C/C=C4\CO[C@@H]5[C@H](O)C(C)=C[C@@H](C(=O)O3)[C@]45O)O2)O[C@H](/C(C)=C/C(C)C)[C@H]1C | · | · | · | –
Cn1c(C(=O)NCCN2CCOCC2)cc2c(=O)n(C)c3ccccc3c21 | – | – | – | –
Cc1ccc(S(=O)(=O)Nc2ccc3c(c2)nc(CCN2CCOCC2)n3C)cc1 | – | – | – | –
CCc1ccccc1N(CC(=O)NCc1ccco1)C(=O)c1snc(C(N)=O)c1N | – | -55 | – | –
COc1cc(OC)c(NC(=O)CSc2cc(=O)n(C)c3ccc(Cl)cc23)cc1Cl | – | · | · | –
CSc1ncc(Cl)c(C(=O)Nc2cc(C(F)(F)F)ccc2Cl)n1 | – | · | · | –
CC(Nc1ccc(Cl)cc1)c1cc(Cl)ccc1O (configuration not stated) | – | -55 | – | –
CN1CCN(c2nc(-c3cccnc3)nc3scc(-c4ccccc4)c23)CC1 | – | – | – | –
CC(C)(C)n1nnnc1C(c1ccccc1)N1CCCN(Cc2ccc(F)cc2)CC1 (configuration not stated) | · | -105 | · | –
NNc1nc(Nc2ccc([N+](=O)[O-])cc2)nc(N2CCCCCC2)n1 | – | -52 | – | –
O=C(CCOc1ccccc1)Nc1ccnn1C1CCN(CCc2ccccc2)CC1 | – | -52 | – | –
COc1cc(C#CC#CCN2CCCCC2)ccc1O | – | -116 | – | –
O=C(Cc1cccc([N+](=O)[O-])c1)Nc1cccc(C(=O)N2CCOCC2)c1 | – | -51.0 | – | –
COC(=O)C1=C(C(=O)OC)[C@@H]2N(C)c3ccccc3[C@@]23C[C@@H](CO)N(C(=O)c2cccs2)C3=N1 | – | -51 | – | –
COc1ccc(CC(=O)OCC(=O)NCc2ccc(Cl)cc2)cc1 | – | – | – | –
CCC(C)Sc1ccc(-c2nc3ccc(C)cn3c2NCc2ccccc2)cc1OC (configuration not stated) | – | – | 5.6µM | –
COc1ccc(C(=O)Nc2nnc(SCc3cc(=O)c4cccc(F)c4[nH]3)s2)cc1 | – | · | · | –
CC(C)[C@@H](C(=O)NCC1CCC(C(=O)O)CC1)n1nnc2ccccc2c1=O (some centres not stated) | – | -57 | – | –
O=C(CNC(=O)c1cccc(Br)c1)N/N=C/c1cc(Br)cc(Br)c1O | – | -71 | – | –
c1cn2c(NC3CCCC3)c(-c3ccc(N4CCOCC4)cc3)nc2cn1 | – | – | 5.6µM | –
CCCN(CCC)c1cc(C)nc2nc(-c3ccc(Cl)cc3)nn12 | – | · | · | –
Cc1ccc(-c2nc(CN3CCCCC3)cc(CN3CCCCC3)c2O)cc1 | – | -55 | – | –
Oc1c(Cl)cc(Cl)cc1C=Nc1ccc(Br)cc1 | – | – | – | –
CC(=O)Oc1ccc(C(=O)Nc2cccc(NC(=O)c3ccco3)c2)cc1 | – | -76 | – | –
CC[C@H](C)C(C(=O)N1CCN(C(=O)OC(C)(C)C)CC1)n1cc(C(CC(C)C)NC(=O)OC(C)(C)C)nn1 (some centres not stated) | – | – | – | –
SMILES | RGS4 inh | D3 antag | uPA generation | DRD3 agonist
COc1ccc2c(=O)cc(CO)oc2c1 | – | – | – | 38
CCCOc1ccc(C(=O)NNC(=S)NC(=O)c2cc(-c3ccc(Cl)cc3)nc3ccccc23)cc1 | ? | -50 | – | –
Cc1ccc(NC(=O)CN2CC(C)SC2=NC2CCCCC2)cc1 (configuration not stated) | – | -96! | – | –
O=C(c1ccco1)N1CCN(CCOCCOc2cccc3ccccc23)CC1 | – | – | – | 89
Cc1cccc(OCC(O)CN2CCN(c3ccccn3)CC2)c1C (configuration not stated) | – | – | – | 68
COc1ccc(-n2c(C)cc(C(=O)COC(=O)c3ccc(O)cc3O)c2C)cc1 | – | – | ? | 44
Cc1nn(C(=O)c2ccc(Br)cc2)c(C)c1S(=O)(=O)N1CCOCC1 | – | · | · | –
CC(Nc1ccc(Br)cn1)c1cc(Cl)ccc1O (configuration not stated) | –[11.4 µM] | – | – | –
O=C(c1ccccc1)c1cccs1 | – | – | – | –
Cc1cc[n+](CC(=O)Nc2cc(C(F)(F)F)ccc2Cl)cc1 | – | -192 | – | –
O=C(C1CCC(CNS(=O)(=O)c2cccc3nsnc23)CC1)N1CC=C(c2ccccc2)CC1 (configuration not stated) | – | – | – | 60
Cc1ccc(NC(=O)C(C)n2nnc3sc4c(c3c2=O)CCCC4)cc1Cl (configuration not stated) | – | · | · | –
Brc1ccc2nc(-c3ccco3)c(Cc3ccsc3)n2c1 | · | – | · | –
CCCCCCCCCCCCCCCCC(C(=O)O)C(O)(CC(=O)O)C(=O)O (configuration not stated) | · | · | · | 40
Cc1ccccc1-c1noc(-c2ccc(NCc3ccco3)c([N+](=O)[O-])c2)n1 | – | · | · | –
CC(=O)c1cccc(NC(=O)CSCc2ccccc2)c1 | – | -79 | – | –
COc1cc(OC)cc(-c2cc3nc(C)c(CCC(=O)Nc4ccccc4OC)c(C)n3n2)c1 | – | · | · | –
COc1ccc(CCNc2ccc(C(CC(N)=O)NC(=O)Cc3ccc(Br)cc3)cc2[N+](=O)[O-])cc1 (configuration not stated) | – | – | – | –
CC1CS(=O)(=O)CCN1/N=C/c1ccc([N+](=O)[O-])o1 (configuration not stated) | · | · | · | –
COc1ccc(-c2noc(CC(=O)Nc3ccc(Br)cc3C)n2)cc1 | – | · | · | –
Cc1[nH]n(C(N)=S)c(=O)c1N=Nc1ccc(S(=O)(=O)N2CCCC2)cc1 | – | -78 | – | –
Cc1ccc(C(=O)Oc2ccccc2N2C(=O)C3CCC(C)CC3C2=O)cc1 (configuration not stated) | – | – | – | –
O=Cc1c(Cl)nc2ccccn2c1=O | – | -67 | – | –
CC1CCN(CCCn2c(=S)[nH]c3ccc(N4CCOCC4)cc3c2=O)CC1 | – | -81 | · | –
Cc1nn2c(C)c(C(=O)NCc3ccco3)cnc2c1-c1ccccc1 | – | · | · | –
Nc1nc(SCC(=O)N2CCN(c3ccc(F)cc3)CC2)n[nH]1 | – | – | – | –
COc1cc(C(C)=O)ccc1OCC(O)CN1CCN(c2ccccc2)CC1 (configuration not stated) | – | ? | – | –
Cc1ccc(-c2nn(-c3cccc(F)c3)cc2CN2CCN(c3ccccn3)CC2)o1 | ? | -70 | – | –
Nc1cc(N)c(OCC(F)(F)F)cc1OCC(F)(F)F | – | -56 | – | –
CCCCC1=NN2C(=N)CC(=O)N=C2S1 | – | – | – | –
